This is one part of a sample in which hits are shown more often than they occur.
BLM helicase inh: Bloom syndrome helicase (human) inhibition; P54132; recombinant BLM DNA unwinding, fluorescence dequenching; Potency, µM (titrated, usually from 56.1 µM), actives largely listed as inhibitors; 0.2% of 350,000 active; note: nearly all actives have a fitted effect of over 35% in size
JMJD2E inh: blocks human JMJD2E demethylase activity | B2RXH2 | JMJD2E catalytic domain, FDH-coupled NADH fluorescence (FDH is formaldehyde dehydrogenase) | Potency, µM (titrated, usually from 57.1 µM), hits mostly inhibitors | 1.6% of 230,000 active; active = well fitted inhibition curve with a large enough effect, not every such curve was filed as active; inconclusive = small, poorly fitted or top-dose-only effect, or another doubt; inactive = no such curve, though single readings can be large or run the other way; note: nearly all actives have a fitted effect of over 50% in size
RECQ1 helicase: RECQ1 (human) helicase inhibition. P46063. RECQ1 DNA unwinding, red fluorescence kinetic read. Potency, µM (top dose mostly 57.3 µM), actives largely listed as inhibitors. 0.54% of 240,000 active. AID 2549; note: nearly all actives have a fitted effect of over 30% in size
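RECQ1T1 50 nM; forked duplex (20 bp + 30-nt ss tails) 200 nM, ATP 2 mM final; pH 8.0, 2 mM MgCl2, 2.5 ug/ml poly(dI-dC); 15 min compound preincubation; discontinuous kinetic read over 2 h at RT.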
APE1 inh: APE1 (human) endonuclease inhibition. recombinant APE1, TAMRA/BHQ-2 abasic DNA cleavage fluorescence. 0.35% of 350,000 active. Potency, µM (titrated, usually from 65.8 µM), hits mostly inhibitors. P27695; note: nearly all actives have a fitted effect of over 55% in size
Target sequence (P27695 whole entry, looked up): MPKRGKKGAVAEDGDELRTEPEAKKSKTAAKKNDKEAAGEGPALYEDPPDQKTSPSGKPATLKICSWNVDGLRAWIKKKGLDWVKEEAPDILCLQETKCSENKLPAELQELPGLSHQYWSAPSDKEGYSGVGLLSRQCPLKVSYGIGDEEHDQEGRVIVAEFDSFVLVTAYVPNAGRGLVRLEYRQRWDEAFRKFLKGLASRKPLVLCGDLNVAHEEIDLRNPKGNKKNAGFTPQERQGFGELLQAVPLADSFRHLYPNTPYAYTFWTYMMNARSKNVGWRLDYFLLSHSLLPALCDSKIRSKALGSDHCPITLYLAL
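Enzyme (0.75 nM final) and test compound are incubated 15 min at room temperature before adding 50 nM quenched THF abasic-site duplex. Cleavage dequenches TAMRA, followed at 525/598 nm over three reads one minute apart.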
GCN5L2 inh-1: inhibitors of human GCN5L2 histone acetyltransferase. GCN5L2 HAT assay, ThioGlo1 CoA-SH fluorescence. Potency, µM (series often up to 58.9 µM), most hits filed as inhibitors. Q92830. 0.21% of 390,000 active
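Compounds, pin-transferred from DMSO stocks, meet 20nM GCN5L2 for 15 min before the reaction begins with H3(1-25) peptide (75uM) and acetyl-CoA (70uM). Thiol-reactive ThioGlo1 reports CoA release over 20 min at room temperature.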
L3MBTL1 inh: blocks human L3MBTL1; Q9Y468; AlphaScreen L3MBTL1–H3K9me1 peptide binding; Potency, µM (doses to about 57.1 µM), actives largely listed as inhibitors; 0.66% of 230,000 active; AID 485360; note: nearly all actives have a fitted effect of over 60% in size
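AlphaScreen proximity signal between nickel-chelate acceptor and streptavidin donor beads (final 10 ug/mL) reports binding of 50 nM L3MBTL1 to 75 nM biotin-H3 K9me1 peptide; complex incubated with compounds 30 min at room temperature; cefsulodin titration as control.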
GCN5L2 inh-2: confirmation of human GCN5L2 histone acetyltransferase inhibitors. shares compounds with GCN5L2 inh-1. GCN5L2 HAT, ThioGlo1 CoA fluorescence, 20 min. Potency, µM, most hits filed as inhibitors. 70% of 140 active
A number is an active result; - = inactive; ? = inconclusive; . = no result shown; [ ] = another dose, or the depositor's remark. Unless noted, calls come from the whole dose curve; as a rule, active = well fitted curve in the direction sought with a large enough effect; inconclusive = small, poorly fitted or top-dose-only effect, or another doubt; inactive = no such curve, though single readings can be large; an effect the other way counts as inactive or inconclusive.

SMILES | BLM helicase inh | JMJD2E inh | RECQ1 helicase | APE1 inh | GCN5L2 inh-1 | L3MBTL1 inh | GCN5L2 inh-2
Cc1ccc(S(=O)(=O)/N=C2/NC(=O)/C(=C\c3cc(Br)cc(Br)c3O)S2)cc1 | ? | . | . | - | 16µM | . | 11
CC(C)=NO[C@@H](C)c1cn([C@@H]2COC[C@@H]2O)nn1 | -[12.4 µM] | . | -[11.5 µM] | -[12.4 µM] | . | . | .
Cc1nc2nc(-c3cccs3)cn2nc1C | - | ? | - | - | ? | - | 36
CN=c1nc(-c2ccccc2)n(-c2ccccc2)s1 | . | 3.2µM | - | - | 2.2µM | - | 2.6
CCCCc1cc2c(cn1)C(=O)C(C)(OC(C)=O)C(=O)C2 (centres undefined) | -[12.4 µM] | -[11.4 µM] | -[11.5 µM] | -[12.4 µM] | . | . | .
CN(C)/C=C1/Sc2ccccc2C1=O | - | ? | - | - | - | - | .
O=C(CCCCCNC(=O)c1ccccc1)N/N=C/c1ccco1 | - | - | - | ? | - | - | .
CSc1ccc(/C=N/Nc2cccc(C(=O)O)c2)cc1 | - | ? | 32µM | 2.2µM | ? | 5µM | ?
Cc1ccc(-c2cnc(-c3ccncc3)o2)cc1 | - | ? | - | - | ? | . | 18
COc1cc(CNc2ccc(N3CCOCC3)cc2)cc(Br)c1OC | - | - | - | - | - | -[11.4 µM] | .
COc1ccc(NC(=O)N2CCC3(CC2)CCN(C(=O)c2cc(C(F)(F)F)cc(C(F)(F)F)c2)CC3)cc1 | - | . | - | - | - | . | .
ClC(Cl)(c1nnnn1-c1ccccc1)c1nnnn1-c1ccccc1 | - | - | - | - | 22µM | - | 8.1

Screening results (PubChem BioAssay)
